{"source": "PubChem BioAssay (NCATS)", "key": {"[1]": {"target": "Cytochrome P450 2C9 (Homo sapiens) (UniProt P11712)", "sequence (P11712 whole entry, looked up)": "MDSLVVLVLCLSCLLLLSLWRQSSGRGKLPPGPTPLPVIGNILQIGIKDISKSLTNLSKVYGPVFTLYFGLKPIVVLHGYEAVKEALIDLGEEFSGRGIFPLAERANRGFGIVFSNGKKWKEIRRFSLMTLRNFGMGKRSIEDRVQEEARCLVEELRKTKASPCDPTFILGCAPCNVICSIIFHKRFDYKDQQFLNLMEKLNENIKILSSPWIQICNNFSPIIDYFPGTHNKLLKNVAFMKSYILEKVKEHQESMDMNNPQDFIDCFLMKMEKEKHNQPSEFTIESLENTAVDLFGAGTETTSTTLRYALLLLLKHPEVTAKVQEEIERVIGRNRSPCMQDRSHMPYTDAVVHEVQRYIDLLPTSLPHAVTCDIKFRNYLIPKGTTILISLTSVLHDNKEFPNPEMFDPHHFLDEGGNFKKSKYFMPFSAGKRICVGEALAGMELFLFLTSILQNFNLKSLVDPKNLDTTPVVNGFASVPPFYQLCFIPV", "experiment": "Cytochrome P450 family 2 subfamily C member 9 (CYP2C9) small molecule antagonists: luciferase biochemical (cell-free) qHTS assay (AID 1645842); also: nearly all actives have a fitted effect of over 55% in size; also: potency is read from the fitted curve at half-maximal effect; as to activity change, negative = inhibition: % is scaled to controls: 0 for no effect and ±100 for the full control effect", "procedure,_shortened": "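Luminescence, after 20 min with luciferin detection reagent, reflected CYP2C9 turnover during a 1 h NADPH-driven reaction at 37C. Enzyme-substrate mix contained 0.4% bovine serum albumin and was preincubated with compound 10 min at room temperature.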"}, "[2]": {"experiment": "Primary qHTS for inhibitors of nuclear receptor binding SET domain protein 2 (NSD2) in an isogenic RCH-ACV NSD2 p.E1099K mutant (9B) (AID 1645876; active = well fitted curve in the direction sought with a large enough effect; an effect the other way counts as inactive or inconclusive; also: nearly all actives have a fitted effect of over 70% in size; also: potency is read from the fitted curve at half-maximal effect)"}, "[3]": {"experiment": "Primary qHTS for inhibitors of nuclear receptor binding SET domain protein 2 (NSD2) in an RCH-ACV wild type WT cells (2C) (AID 1645877; active = well fitted curve in the direction sought with a large enough effect; an effect the other way counts as inactive or inconclusive; also: nearly all actives have a fitted effect of over 70% in size; also: potency is read from the fitted curve at half-maximal effect)"}, "[4]": {"experiment": "Cytotoxicity counterscreen for inhibitors of SARS-CoV-2 cell entry (AID 1645845; calls by dose curve; also: nearly all actives have a fitted effect of over 50% in size)", "conditions": "outcome: at 57.1 µM (top of the series) unless noted", "procedure,_shortened": "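HEK293-ACE2 cells (Expi293F stably expressing human ACE2) seeded overnight, then compound for 1 h plus 48 h at 37C. Viability as ATP content by luminescence; normalized to wells with cells and media-only wells.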"}, "[5]": {"experiment": "Primary qHTS to identify inhibitors of SARS-CoV-2 cell entry (AID 1645846; calls by dose curve; also: nearly all actives have a fitted effect of over 45% in size; also: potency is read from the fitted curve at half-maximal effect)", "conditions": "activity change, negative = inhibition: at 57.1 µM (top of the series) unless noted", "procedure,_shortened": "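HEK293-ACE2 (Expi293F, stable hACE2), 1500 cells/well, o/n 37C; cpd 23 nL pin, 1 h; MLV-PP w/ SARS-CoV-2-S (Wuhan-Hu-1, Δ19 C-term); 48 h 37C; Bright-Glo luminescence; normalized vs S-PP and bald PP.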"}, "[6]": {"experiment": "Confirmatory qHTS to identify inhibitors of SARS-CoV-2 cell entry (AID 1645844; calls by dose curve; also: potency is read from the fitted curve at half-maximal effect; nearly all actives have a fitted effect of over 45% in size)", "conditions": "SARS-CoV-2 pseudotyped particle cell entry, luciferase", "procedure,_shortened": "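HEK293-ACE2 cells were pretreated 1 h with compound, then infected with MLV-based pseudoparticles bearing C-terminally truncated Wuhan-Hu-1 spike for 48 h at 37C; luciferase luminescence normalized to spike PP and bald PP wells.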"}, "[7]": {"experiment": "VSVG counterscreen qHTS to identify inhibitors of SARS-CoV-2 cell entry (AID 1645847; calls by dose curve; also: potency is read from the fitted curve at half-maximal effect; nearly all actives have a fitted effect of over 65% in size)", "conditions": "VSV-G pseudotyped particle entry, luciferase", "procedure,_shortened": "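Expi293F/hACE2 cells, overnight plating; cpd 1 h, 37C/5% CO2; + VSV-G PP (MLV pseudotyping), 48 h; supernatant removed, Bright-Glo luciferase read. Norm: VSV-G PP and bald PP wells.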"}, "Papain (Carica papaya)": {"target": "Papain (Carica papaya) (UniProt P00784)", "sequence (P00784 whole entry, looked up)": "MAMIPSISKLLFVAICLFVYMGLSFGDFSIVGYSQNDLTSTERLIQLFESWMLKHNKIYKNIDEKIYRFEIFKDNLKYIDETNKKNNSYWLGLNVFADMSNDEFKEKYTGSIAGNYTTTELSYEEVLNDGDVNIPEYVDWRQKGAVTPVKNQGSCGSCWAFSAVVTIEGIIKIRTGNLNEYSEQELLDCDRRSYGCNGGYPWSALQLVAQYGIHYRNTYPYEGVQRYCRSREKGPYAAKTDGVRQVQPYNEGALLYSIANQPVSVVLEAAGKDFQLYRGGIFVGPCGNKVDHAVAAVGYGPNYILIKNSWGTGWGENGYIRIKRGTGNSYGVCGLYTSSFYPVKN", "experiment": "Primary qHTS assay for inhibitors of the protease papain (AID 1645873; active = well fitted curve in the direction sought with a large enough effect; an effect the other way counts as inactive or inconclusive;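 also: papain turnover of Z-FR-AMC read as the AMC fluorescence gain over 10 min; % is scaled to controls: 0 for no effect and ±100 for the full control effect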)"}}, "note": "Several values for one entry are separate records, joined by “and”; a condition that tells them apart may be missing. Equal entries are not always repeated. Results filed as inconclusive are left out. Activity calls are given as the source filed them. Unless noted, calls follow the shape of the dose curve; as a rule, active = well fitted curve in the direction sought with a large enough effect in the repeat runs; inconclusive = weak or mixed curves; inactive = no such curve, though single readings can be large; an effect the other way counts as inactive or inconclusive.", "data": [{"smiles": "CCc1c(C(=O)C(N)=O)c2c(OCC(=O)OC)cccc2n1Cc1ccccc1", "values": [{"measurement": "Potency", "setting": "[1]", "value": "13.5 µM (active)"}, {"measurement": "Potency", "setting": "[2]", "value": "inactive"}, {"measurement": "Potency", "setting": "[3]", "value": "inactive"}]}, {"smiles": "C[C@@](O)(COc1ccc(C#N)cc1)C(=O)Nc1ccc(C#N)c(C(F)(F)F)c1", "values": [{"measurement": "Potency", "setting": "[1]", "value": "1.51 µM (active)"}]}, {"smiles": "CC1CCC(C(C)C)C(OC(=O)c2ccccc2N)C1", "note": "(stereo not given)", "values": [{"measurement": "Potency", "setting": "[1]", "value": "2.68 µM (active)"}, {"measurement": "outcome", "setting": "[4]", "value": "inactive"}, {"measurement": "activity change, negative = inhibition", "setting": "[5]", "value": -3.33, "unit": "%"}]}, {"smiles": "O=C1C2CC=CCC2C(=O)N1SC(Cl)(Cl)Cl", "note": "(stereo not given)", "values": [{"measurement": "Potency", "setting": "[1]", "value": "6.74 µM (active)"}, {"measurement": "Potency", "setting": "[6]", "value": "15.2 µM (active)"}, {"measurement": "Potency", "setting": "[7]", "value": "15.2 µM (active)"}]}, {"smiles": "O=[N+]([O-])C(Br)(CO)CO", "values": [{"measurement": "Potency", "setting": "[1]", "value": "6.74 µM (active)"}, {"measurement": "outcome", "setting": "[4]", "value": "inactive"}, {"measurement": "Potency", "setting": "[5]", "value": "inactive"}]}, {"smiles": "C[C@H](NC(=O)Cc1cc(F)cc(F)c1)C(=O)N[C@@H]1N=C(c2ccccc2)c2ccccc2N(C)C1=O", "values": [{"measurement": "Potency", "setting": "[1]", "value": "inactive"}]}, {"smiles": "C[CH2][Hg][S]c1ccccc1C(=O)O", "values": [{"measurement": "Potency", "setting": "[1]", "value": "3.47 µM (active)"}, {"measurement": "Potency", "setting": "[2]", "value": "668 nM (active)"}]}, {"smiles": "CCCCCOc1cc2c(cc1-c1cc(/C=C/C(=O)O)ccc1O)C(C)(C)CCC2(C)C", "values": [{"measurement": "Potency", "setting": "[1]", "value": "12 µM (active)"}]}, {"smiles": "CC(C)[C@@H](CN1CC[C@@](C)(c2cccc(O)c2)[C@@H](C)C1)NC(=O)[C@H]1Cc2ccc(O)cc2CN1", "values": [{"measurement": "Potency", "setting": "[1]", "value": "inactive"}, {"measurement": "Potency", "setting": "[2]", "value": "18300 nM (active)"}, {"measurement": "Potency", "setting": "[3]", "value": "14.5 µM (active)"}]}, {"smiles": "CN1CCC[C@@H]1Cc1c[nH]c2ccc(Nc3ncccc3[N+](=O)[O-])cc12", "values": [{"measurement": "Potency", "setting": "[1]", "value": "19 µM (active)"}, {"measurement": "Potency", "setting": "Papain (Carica papaya)", "value": "inactive"}, {"measurement": "Potency", "setting": "[2]", "value": "inactive"}]}, {"smiles": "CCOc1ccccc1-n1c(C(C)N2CCN(C(=O)COc3ccc(Cl)cc3)CC2)nc2ccccc2c1=O", "note": "(stereo not given)", "values": [{"measurement": "Potency", "setting": "[1]", "value": "13.5 µM (active)"}, {"measurement": "Potency", "setting": "[6]", "value": "0.0192 µM (active)"}, {"measurement": "Potency", "setting": "[5]", "value": "10 µM (active)"}, {"measurement": "Potency", "setting": "[7]", "value": "19.2 µM (active)"}, {"measurement": "Potency", "setting": "[2]", "value": "916 nM (active) and 662 nM (active)"}]}, {"smiles": "Clc1ccc(OCC2=NCCN2)cc1Cl", "values": [{"measurement": "Potency", "setting": "[1]", "value": "inactive"}, {"measurement": "Potency", "setting": "[2]", "value": "inactive"}]}, {"smiles": "CC(N)Cc1c[nH]c2ccccc12", "note": "(stereo not given)", "values": [{"measurement": "Potency", "setting": "[1]", "value": "inactive"}, {"measurement": "Potency", "setting": "[2]", "value": "inactive"}]}, {"smiles": "C#CC(C)(O)CC", "note": "(stereo not given)", "values": [{"measurement": "Potency", "setting": "[1]", "value": "inactive"}]}, {"smiles": "COCC(C)N(C(=O)CCl)c1c(C)csc1C", "note": "(stereo not given)", "values": [{"measurement": "Potency", "setting": "[1]", "value": "13.5 µM (active)"}]}, {"smiles": "COc1ccc(OC)c(C(O)C(C)N)c1", "note": "(stereo not given)", "values": [{"measurement": "Potency", "setting": "[1]", "value": "inactive"}, {"measurement": "outcome", "setting": "[4]", "value": "inactive"}]}, {"smiles": "OC1(c2ccc(Cl)cc2)c2ccccc2C2=NCCN21", "note": "(stereo not given)", "values": [{"measurement": "Potency", "setting": "[1]", "value": "15.1 µM (active)"}]}, {"smiles": "Cc1cn(C[C@H](N)C(=O)O)c(=O)n(Cc2cc(-c3ccccc3)sc2C(=O)O)c1=O", "values": [{"measurement": "Potency", "setting": "[1]", "value": "inactive"}, {"measurement": "Potency", "setting": "[2]", "value": "inactive"}, {"measurement": "Potency", "setting": "[3]", "value": "inactive"}]}]}
